Results filed as inconclusive are left out. Unmarked numbers belong to inactive results. The call rests on the fitted dose curve; in most records, active means well fitted inhibition curve with a large enough effect; inconclusive means small, poorly fitted or top-dose-only effect; inactive means no such curve, though single readings can be large or run the other way.
target: Protein phosphatase 1D (Homo sapiens) (UniProt O15297); assay: RapidFire Mass Spectrometry qHTS Assay for Modulators of WT P53-Induced Phosphatase 1 (WIP1) (AID 1347424); conditions: WIP1 dephosphorylation of phosphopeptide, RapidFire MS; series mostly up to 63 µM; activity change, negative = inhibition: at the top concentration;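 further: amount of dephosphorylated VEPPL-S-QETFS peptide product formed by WIP1; plate controls were DMSO wells for no effect and GSK830371 inhibitor control at 10 µM for full effect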
Method in brief: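 Mass-spectrometric measurement of dephosphorylated peptide after a 5 min room-temperature reaction of 10 nM WIP1 with 2 uM phosphopeptide, following 1 h compound preincubation in 30 mM MgCl2 buffer.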

Sequence of Protein phosphatase 1D (Homo sapiens) (O15297 whole entry, looked up): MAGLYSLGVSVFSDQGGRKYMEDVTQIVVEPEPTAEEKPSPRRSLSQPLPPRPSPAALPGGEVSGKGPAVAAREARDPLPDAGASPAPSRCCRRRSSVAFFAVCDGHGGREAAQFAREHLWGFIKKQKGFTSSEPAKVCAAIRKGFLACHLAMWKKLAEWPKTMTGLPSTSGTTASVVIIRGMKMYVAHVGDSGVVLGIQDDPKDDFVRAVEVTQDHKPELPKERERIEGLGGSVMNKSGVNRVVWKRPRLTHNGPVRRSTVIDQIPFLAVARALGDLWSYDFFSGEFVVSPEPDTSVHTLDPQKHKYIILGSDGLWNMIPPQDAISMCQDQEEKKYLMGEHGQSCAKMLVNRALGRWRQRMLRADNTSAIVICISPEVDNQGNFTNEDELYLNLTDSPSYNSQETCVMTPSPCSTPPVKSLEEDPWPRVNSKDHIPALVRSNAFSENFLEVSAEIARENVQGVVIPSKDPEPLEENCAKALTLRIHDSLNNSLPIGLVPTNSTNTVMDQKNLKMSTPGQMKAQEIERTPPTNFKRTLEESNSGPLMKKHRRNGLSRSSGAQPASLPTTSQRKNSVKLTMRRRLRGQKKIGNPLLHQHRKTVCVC

Row | Compound | activity change, negative = inhibition [%]
1 | COc1ccnc(CS(=O)c2nc3ccc(OC(F)F)cc3[nH]2)c1OC (centres undefined) | 6.28
2 | CN(C)CCN(Cc1ccc(Cl)cc1)c1ccccn1 | -0.635
3 | OC[C@H]1O[C@@H](OCCc2ccc(O)cc2)[C@H](O)[C@@H](O)[C@H]1O | 7.07
4 | C[C@@H]1C[C@H]2[C@@H]3CCC4=CC(=O)C=C[C@]4(C)[C@@]3(F)[C@@H](O)C[C@]2(C)[C@@]1(O)C(=O)CO | 4.85

— PubChem BioAssay (NCATS)
